Experimental data as given in PubChem BioAssay (NCI).
The panel holds about 79,000 compounds, 15% with a hit somewhere; the sample as a whole holds those more often. Rule as the data show it: active = growth inhibition above about 70%; inactive = the rest. Where a SMILES comes first, the peptide text is derived from it. The star is where a group is joined. Boc = CC(C)(C)OC(=O)*

Key:
[1] = NCI Yeast Anticancer Drug Screen. Data for the rad50 strain (AID 155);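 also: 0% = growth of vehicle-only cultures of the same strain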; details: S. cerevisiae rad50 strain growth inhibition; at 50.0 µM; stronger effect = higher value
In short: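 Vehicle-treated cultures provide the reference for the growth inhibition reported for compound-exposed, repair-deficient yeast.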

[2] = NCI Yeast Anticancer Drug Screen. Data for the mec2-1 strain (AID 157); details: S. cerevisiae mec2-1 strain, at 50.0 µM, stronger effect = higher value
In short: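 mec2-1 yeast strain, carrying an alteration in DNA damage repair or cell cycle control, was exposed to compounds; growth inhibition was measured relative to vehicle-treated controls.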

[3] = NCI Yeast Anticancer Drug Screen. Data for the sgs1 mgt1 strain (AID 161);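 also: 0% = growth of cultures given vehicle only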; details: S. cerevisiae sgs1 mgt1 strain, at 50.0 µM, stronger effect = higher value
In short: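 Percent growth inhibition was derived by comparing compound-exposed mutant yeast with vehicle-exposed cultures. The strain carries alterations in DNA damage repair.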

[4] = NCI Yeast Anticancer Drug Screen. Data for the cln2 rad14 strain (AID 165);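 also: 0% = growth equal to vehicle treated cultures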; details: S. cerevisiae cln2 rad14 strain, at 50.0 µM, stronger effect = higher value
In short: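 Yeast carrying cln2 and rad14 alterations (cell cycle control and DNA damage repair) were exposed to compounds. Growth inhibition was measured against vehicle-treated controls.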

[5] = NCI Yeast Anticancer Drug Screen. Data for the bub3 strain (AID 167); details: S. cerevisiae bub3 mutant strain, at 50.0 µM, stronger effect = higher value
In short: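 Mutant yeast screening strain plus compound; vehicle-treated cultures serve as the 0% inhibition reference.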

[6] = NCI Yeast Anticancer Drug Screen. Data for the mlh1 rad18 strain (AID 175); details: S. cerevisiae mlh1 rad18 strain growth inhibition; at 50.0 µM; stronger effect = higher value
In short: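 Growth inhibition of the yeast strain was measured after compound exposure and expressed relative to vehicle-treated controls. The strain carries defined defects in DNA damage repair.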

Measured: growth inhibition

CCN(CC)Cc1ccccc1CO
inactive: [1] 3.05% | [2] 6.15% | [3] 2.2% | [4] 9.75% | [5] 9.6% | [6] 0.5%

CNCCSSCCN
inactive: [1] -10.2% | [2] -0.95% | [3] -6.3% | [4] -18.8% | [5] 2.6% | [6] 0.95%

ClC1CCCCC1
inactive: [1] -12.8% | [2] -2.55% | [3] -0.35% | [4] -7.95% | [5] -7.2% | [6] -31.2%

O=[N+]([O-])c1ccc(/C=N/Nc2cnnc(Cl)c2Cl)cc1
inactive: [1] -0.6% | [2] 1.75% | [3] -1.95% | [4] -33% | [5] 2.45% | [6] 1.65%

Cc1ccc(S(=O)(=O)OCCOCCOc2ccc(C(C)(C)CC(C)(C)C)cc2)cc1
inactive: [1] 49.7% | [2] 1.05% | [3] 34% | [4] 4.3% | [5] 3.8% | [6] 27%

C/C(=C\N1CCCCC1)C(=O)c1ccc(F)cc1
inactive: [1] 9.3% | [2] 13.2% | [3] -4.65% | [4] 6.25% | [5] -16.4% | [6] 24.7%

CCN(CC)C(=O)Cn1c(C)cc2ccccc21
inactive: [1] -18.1% | [2] -18.1% | [3] 7.9% | [4] -2.75% | [5] 8% | [6] -13.6%

NC(Cc1c[nH]c2ccc(Br)cc12)C(=O)O (stereo unspecified)
inactive: [1] -29.4% | [2] -26.7% | [3] -17.9% | [4] 5.4% | [5] -29.8% | [6] -38.1%

O=C(NCC1(c2ccc3c(c2)OCO3)OCCO1)c1ccccc1[N+](=O)[O-]
inactive: [1] 20% | [2] -4.1% | [3] -2.1% | [4] -42.6% | [5] -5.75% | [6] 2.6%

CC(C)CSc1nc(N)nc2c1ncn2CC(C)C
inactive: [1] -8.65% | [2] -6.4% | [3] 32.7% | [4] -21.7% | [5] 29.4% | [6] 18.9%

O=C1OC(c2cccc(Cl)c2)=N/C1=C\c1ccc(Cl)cc1
inactive: [1] 20.4% | [2] 16.6% | [3] 16.6% | [4] 11.2% | [5] 7.5% | [6] 0.6%

COc1ccc([N+](=O)[O-])c2c(NCC(O)CO)ccnc12 (stereo unspecified)
inactive: [1] -0.35% | [2] -11% | [3] -9.7% | [4] -8.2% | [5] -25.1% | [6] -47.2%

[C-]#[N+]C([N+]#[C-])=C(C)OCC
inactive: [1] 7.9% | [2] 5.1% | [3] -5.2% | [4] 10.8% | [5] 21.6% | [6] 2.5%

CCCCCCCCCCCCCCCCOc1cccc(/C(=N/NS(C)(=O)=O)N2CCCCC2)c1
inactive: [1] -16.1% | [2] -30.6% | [3] -8.3% | [4] 1.75% | [5] -16.8% | [6] -5.5%

COc1cc(OC)c(N=Nc2c(N)nc(N)[nH]c2=O)cc1Cl
inactive: [1] 4.95% | [2] 14.6% | [3] 7.5% | [4] -12.1% | [5] 8.3% | [6] -1.4%

O=C1NC(=O)/C(=C\c2cccc(Br)c2)N1
inactive: [1] -7.95% | [2] 4.15% | [3] -12.1% | [4] 6.8% | [5] 24.5% | [6] 8.85%

CSC(=S)n1nc(C)c(N=Nc2ccccc2[N+](=O)[O-])c1C
inactive: [1] 26.5% | [2] -2.85% | [3] 0.15% | [4] 5.05% | [5] 7.95% | [6] 7.75%

O=S(=O)(NO)c1ccc(Cl)cc1
inactive: [1] 12.5% | [2] 7.8% | [3] 8.35% | [4] 23.8% | [5] 6.7% | [6] 3.2%

CC1(C)COCOC1c1ccccc1 (stereo unspecified)
inactive: [1] -6.2% | [2] 11.3% | [3] -21.4% | [4] -11.8% | [5] -1% | [6] 6.4%

CCn1c(=O)c2[nH]c(Cl)nc2n(CC(C)Cl)c1=O (stereo unspecified)
inactive: [1] 19.1% | [2] -5% | [3] 6.15% | [4] 17.8% | [5] 5.35% | [6] 19.1%

C#C/C=C/CC1OC(C(Br)CC)CC(Br)C2CC1O2 (stereo unspecified)
inactive: [1] 20.6% | [2] 16.8% | [3] 36.4% | [4] 24.4% | [5] 32% | [6] -18.2%

Clc1ccc(CSc2nnc(SCc3ccc(Cl)cc3)c3[nH]cnc23)cc1
inactive: [1] 14.2% | [2] 0.05% | [3] 20.9% | [4] 25.9% | [5] -3.2% | [6] -11.7%

c1ccc(COC2NCCN2Cc2ccccc2)cc1 (stereo unspecified)
inactive: [1] -29.6% | [2] -20.5% | [3] -10.7% | [4] 6.8% | [5] -55.5% | [6] -7.85%

CSc1cccc(N=C(C#N)C2=C(O)c3ccccc3C2=O)c1
inactive: [1] 21.1% | [2] 1.85% | [3] 9.65% | [4] 38.6% | [5] 21.5% | [6] 24.4%

CSCC1CC(c2ccc(Cl)cc2)=NO1 (stereo unspecified)
inactive: [1] 27.8% | [2] 6.8% | [3] 1.05% | [4] -1.4% | [5] 0.45% | [6] 32.6%

C/C(=N\NC(=O)c1cccnc1)c1cccc(/C(C)=N/NC(=O)c2cccnc2)n1.CC(=O)[O-].CC(=O)[O-].[Zn+2]
inactive: [1] -5.45% | [2] 5.15% | [3] -2.6% | [4] -15.2% | [5] -6.1% | [6] -4%

Nc1ccc2[nH]cc(CCC(=O)O)c2c1
inactive: [1] -11.8% | [2] -6.95% | [3] -4.45% | [4] -11.6% | [5] -60.6% | [6] 18.5%

COc1ccc2nc3cc([N+](=O)[O-])ccc3c(Nc3ccc(S(=O)(=O)N=C(N)N)cc3)c2c1
inactive: [1] 59.8% | [2] 21.8% | [3] 48.5% | [4] 12.8% | [5] 38.8% | [6] 53.9%

N#Cc1c(F)c(F)c(Oc2c(F)c(F)c(F)c(F)c2F)c(F)c1Oc1c(F)c(F)c(F)c(F)c1F
inactive: [1] -1.1% | [2] 11% | [3] -11.8% | [4] 9% | [5] -0.3% | [6] 5.8%

Cc1[nH]c(=O)[nH]c(=O)c1/C=C/C(=O)NC(CO)CSC(C)C (stereo unspecified)
inactive: [1] -2% | [2] 27.1% | [3] -7.75% | [4] -3.9% | [5] 8.4% | [6] 9.55%

OCCN(CCO)c1cc(/C=C/c2cccc3ccccc23)nc2ccccc12
inactive: [1] 56.9% | [2] 11.3% | [3] 39.6% | [4] 3.85% | [5] -6.5% | [6] 37.4%

CCOCCOC(=O)C(C)OC(=O)/C(=C/C(=O)O)CCOCC (stereo unspecified)
inactive: [1] -1% | [2] -18.4% | [3] -9.75% | [4] -0.2% | [5] -1.6% | [6] 8.85%

CN1C(=O)CC(c2cccc(C3CC(=O)N(C)C3=O)n2)C1=O (stereo unspecified)
inactive: [1] -18.6% | [2] -23.7% | [3] -17.6% | [4] -5.8% | [5] -11.7% | [6] -13.7%

O=C(NC(=S)Nc1cc(C(F)(F)F)ccc1Cl)c1ccccc1F
inactive: [1] -1.25% | [2] -1.2% | [3] 0.35% | [4] -6.85% | [5] -1.35% | [6] 4.95%

COC(=O)CNC(=O)C(CC(C)C)NC(=O)C(CC(C)C)NC(=O)OC(C)(C)C (stereo not drawn) (Boc-Leu-Leu-Gly-OMe; configuration not given here)
inactive: [1] 42.2% | [2] 1.65% | [3] 32.1% | [4] 10.5% | [5] -0.6% | [6] 15.8%

O=C(CC/C(CC(=O)c1ccc(Cl)cc1)=N\O)Nc1cccc(Cl)c1
inactive: [1] -31.9% | [2] -2.4% | [3] -6.45% | [4] -3.85% | [5] 0.7% | [6] -11.6%

CCCCCCC1CCCCC1
inactive: [1] -35% | [2] -41.7% | [3] -29% | [4] 19.9% | [5] -28.8% | [6] -20%

CC12CCCCC1=C(F)C(F)(F)S2 (stereo unspecified)
inactive: [1] 0.15% | [2] -17.4% | [3] 7.45% | [4] 24.6% | [5] -2.45% | [6] 17.7%

COc1ccc(NS(=O)c2ccc(Cl)cc2)cc1 (stereo unspecified)
inactive: [1] 13% | [2] 12.8% | [3] 28.3% | [4] 8.65% | [5] 11.4% | [6] 13.9%

CCC(CC)C(=O)OCCOc1ccccc1
inactive: [1] 0.9% | [2] -0.25% | [3] 3.95% | [4] -20.2% | [5] 19.4% | [6] -1.8%

CC(=O)NC(C(=O)NC(CSCc1ccccc1)C(=O)O)=C(C)C (stereo unspecified)
inactive: [1] -2.05% | [2] -13.5% | [3] 8.9% | [4] 3.1% | [5] -36.4% | [6] -11.3%
